# Experimental data reported in the supplement of paper PMC10849652.
# Of roughly 7,900 targets only a part is listed; those with a hit were picked by preference. About 0.6% of all pairs of compound and target were hits. Unmarked numbers belong to inactive results.
# Legend:
# Experiment in all cases: log2 fold change, soluble protein after heating vs DMSO (PISA); higher = thermal stabilisation; K562 cells, 10 uM, 30 min; active = over 0.2 and 3.5 SD of the protein, either way, in both replicates (recomputed)
# bafetinib = compound: Cc1ccc(NC(=O)c2ccc(CN3CC[C@H](N(C)C)C3)c(C(F)(F)F)c2)cc1Nc1nccc(-c2cncnc2)n1 [bafetinib]
# Outline: (§1)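 K562 cells at 2×10^6 cells/mL were given 10 μM compound for 30 min. Aliquots then went through 3 min of heating across 48°C-58°C, were pooled, and were extracted in PBS with 0.5% NP-40 at 4°C, and the supernatant after 21,000xg for 90 min was quantified by TMTpro 16plex LC-MS/MS with channel sums equalised. Thermal stability relative to control samples, from duplicates, is given as log2 fold change.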
# [1] = compound: Cc1cccc(CC(=O)N2CCc3c2ccc(-c2cn(C)c4ncnc(N)c24)c3F)n1
# Outline: as §1
# nilotinib = compound: Cc1cn(-c2cc(NC(=O)c3ccc(C)c(Nc4nccc(-c5cccnc5)n4)c3)cc(C(F)(F)F)c2)cn1 [nilotinib]
# Outline: as §1
# [2] = compound: Cc1nc(Nc2n[nH]c3c2CN(C(=O)N[C@H](CN(C)C)c2ccccc2)C3(C)C)c2sccc2n1
# Outline: as §1
# dasatinib = compound: Cc1nc(Nc2ncc(C(=O)Nc3c(C)cccc3Cl)s2)cc(N2CCN(CCO)CC2)n1 [dasatinib]
# Outline: as §1
# [3] = compound: Cc1ncc(-c2ccnc(Nc3ccc(S(C)(=O)=O)cc3)n2)n1C(C)C
# Outline: as §1
# [4] = compound: Cn1cc(-c2ccc3c(c2)CCN3C(=O)Cc2cccc(C(F)(F)F)c2)c2c(N)ncnc21
# Outline: as §1
# [5] = compound: Cn1cc(-c2ccc3nnc(C(F)(F)c4ccc5ncccc5c4)n3n2)cn1
# Outline: as §1
# tipifarnib = compound: Cn1cncc1[C@@](N)(c1ccc(Cl)cc1)c1ccc2c(c1)c(-c1cccc(Cl)c1)cc(=O)n2C [tipifarnib]
# Outline: as §1
# mubritinib = compound: FC(F)(F)c1ccc(/C=C/c2nc(COc3ccc(CCCCn4ccnn4)cc3)co2)cc1 [mubritinib]
# Outline: as §1
# [6] = compound: NC(=O)Nc1cc(-c2cccc(F)c2)sc1C(=O)N[C@H]1CCCNC1
# Outline: as §1
# [7] = compound: NC(=O)c1cnc(N[C@@H]2CCCC[C@@H]2N)nc1Nc1cccc(-n2nccn2)c1
# Outline: as §1
# [8] = compound: NC1(c2ccc(-c3nc4ccn5c(=O)[nH]nc5c4cc3-c3ccccc3)cc2)CCC1
# Outline: as §1
# [9] = compound: NCC(=O)Nc1ccc(-n2nc(C(F)(F)F)cc2-c2ccc3c(ccc4ccccc43)c2)cc1
# Outline: as §1
# entinostat = compound: Nc1ccccc1NC(=O)c1ccc(CNC(=O)OCc2cccnc2)cc1 [entinostat]
# Outline: as §1
# vorinostat = compound: O=C(CCCCCCC(=O)Nc1ccccc1)NO [vorinostat]
# Outline: as §1
# citarinostat = compound: O=C(CCCCCCNC(=O)c1cnc(N(c2ccccc2)c2ccccc2Cl)nc1)NO [citarinostat]
# Outline: as §1
# silmitasertib = compound: O=C(O)c1ccc2c(c1)nc(Nc1cccc(Cl)c1)c1ccncc12 [silmitasertib]
# Outline: as §1
# [10] = compound: O=C1NC(=O)C(c2cnc3ccccn23)=C1c1cn2c3c(cc(F)cc13)CN(C(=O)N1CCCCC1)CC2
# Outline: as §1
# [11] = compound: c1cc(OCCN2CCCCC2)cc(-c2n[nH]c3ccc(-c4nnc[nH]4)cc23)c1
# Outline: as §1
# Chain of UniProt Q9Y5K3 (Q9Y5K3 whole entry, looked up): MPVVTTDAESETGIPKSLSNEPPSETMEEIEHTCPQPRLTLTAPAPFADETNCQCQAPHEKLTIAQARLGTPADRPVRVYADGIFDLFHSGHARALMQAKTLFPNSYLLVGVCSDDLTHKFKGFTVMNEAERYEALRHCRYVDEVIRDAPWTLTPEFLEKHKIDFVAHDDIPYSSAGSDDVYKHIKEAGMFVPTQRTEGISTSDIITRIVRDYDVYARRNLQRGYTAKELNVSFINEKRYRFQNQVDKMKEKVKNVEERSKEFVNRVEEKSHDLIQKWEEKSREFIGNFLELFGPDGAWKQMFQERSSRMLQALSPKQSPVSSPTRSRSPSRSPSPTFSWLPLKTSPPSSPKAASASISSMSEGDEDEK
# Chain of UniProt Q9Y2Y1 (Q9Y2Y1 whole entry, looked up): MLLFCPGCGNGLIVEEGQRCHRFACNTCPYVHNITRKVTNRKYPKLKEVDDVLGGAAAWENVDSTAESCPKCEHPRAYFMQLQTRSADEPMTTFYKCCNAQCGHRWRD
# Chain of UniProt Q99460 (Q99460 whole entry, looked up): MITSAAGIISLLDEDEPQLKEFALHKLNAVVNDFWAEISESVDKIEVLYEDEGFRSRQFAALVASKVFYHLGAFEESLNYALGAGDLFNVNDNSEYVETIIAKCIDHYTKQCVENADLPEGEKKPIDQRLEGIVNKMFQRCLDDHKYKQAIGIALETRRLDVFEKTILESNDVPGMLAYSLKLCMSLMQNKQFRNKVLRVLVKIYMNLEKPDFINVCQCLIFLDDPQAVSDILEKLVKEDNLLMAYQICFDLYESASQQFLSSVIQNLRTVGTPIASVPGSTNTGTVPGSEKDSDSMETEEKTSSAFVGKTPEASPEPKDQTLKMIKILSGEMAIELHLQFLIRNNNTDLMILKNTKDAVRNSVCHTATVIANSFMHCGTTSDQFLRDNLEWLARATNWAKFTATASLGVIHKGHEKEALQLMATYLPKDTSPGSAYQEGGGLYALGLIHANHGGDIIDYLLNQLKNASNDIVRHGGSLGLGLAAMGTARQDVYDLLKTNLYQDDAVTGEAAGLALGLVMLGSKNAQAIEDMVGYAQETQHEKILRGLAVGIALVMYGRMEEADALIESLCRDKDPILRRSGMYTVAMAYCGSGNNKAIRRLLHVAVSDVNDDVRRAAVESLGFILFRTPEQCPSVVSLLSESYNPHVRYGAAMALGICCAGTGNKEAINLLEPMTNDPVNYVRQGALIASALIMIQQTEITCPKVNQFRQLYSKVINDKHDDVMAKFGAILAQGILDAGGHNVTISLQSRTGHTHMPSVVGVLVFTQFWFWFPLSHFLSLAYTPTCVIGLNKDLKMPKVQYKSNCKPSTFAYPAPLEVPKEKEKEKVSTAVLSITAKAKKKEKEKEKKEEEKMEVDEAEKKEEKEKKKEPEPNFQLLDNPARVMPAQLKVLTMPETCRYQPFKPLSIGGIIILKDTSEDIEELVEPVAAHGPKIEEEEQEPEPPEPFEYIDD
# Chain of UniProt P14618 (P14618 whole entry, looked up): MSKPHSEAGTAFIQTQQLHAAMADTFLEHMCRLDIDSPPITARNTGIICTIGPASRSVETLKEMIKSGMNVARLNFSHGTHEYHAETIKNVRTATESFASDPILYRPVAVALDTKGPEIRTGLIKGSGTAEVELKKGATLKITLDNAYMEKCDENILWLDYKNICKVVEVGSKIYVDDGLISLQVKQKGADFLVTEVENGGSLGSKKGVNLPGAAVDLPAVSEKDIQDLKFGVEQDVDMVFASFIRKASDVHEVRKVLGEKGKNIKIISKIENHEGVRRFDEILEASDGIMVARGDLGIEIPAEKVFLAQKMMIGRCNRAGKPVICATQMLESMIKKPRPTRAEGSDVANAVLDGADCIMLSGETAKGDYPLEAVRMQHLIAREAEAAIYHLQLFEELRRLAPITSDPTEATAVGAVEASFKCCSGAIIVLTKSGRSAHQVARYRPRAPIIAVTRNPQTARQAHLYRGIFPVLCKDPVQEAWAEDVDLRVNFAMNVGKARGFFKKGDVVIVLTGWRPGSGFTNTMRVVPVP
# Chain of UniProt Q29RF7 (Q29RF7 whole entry, looked up): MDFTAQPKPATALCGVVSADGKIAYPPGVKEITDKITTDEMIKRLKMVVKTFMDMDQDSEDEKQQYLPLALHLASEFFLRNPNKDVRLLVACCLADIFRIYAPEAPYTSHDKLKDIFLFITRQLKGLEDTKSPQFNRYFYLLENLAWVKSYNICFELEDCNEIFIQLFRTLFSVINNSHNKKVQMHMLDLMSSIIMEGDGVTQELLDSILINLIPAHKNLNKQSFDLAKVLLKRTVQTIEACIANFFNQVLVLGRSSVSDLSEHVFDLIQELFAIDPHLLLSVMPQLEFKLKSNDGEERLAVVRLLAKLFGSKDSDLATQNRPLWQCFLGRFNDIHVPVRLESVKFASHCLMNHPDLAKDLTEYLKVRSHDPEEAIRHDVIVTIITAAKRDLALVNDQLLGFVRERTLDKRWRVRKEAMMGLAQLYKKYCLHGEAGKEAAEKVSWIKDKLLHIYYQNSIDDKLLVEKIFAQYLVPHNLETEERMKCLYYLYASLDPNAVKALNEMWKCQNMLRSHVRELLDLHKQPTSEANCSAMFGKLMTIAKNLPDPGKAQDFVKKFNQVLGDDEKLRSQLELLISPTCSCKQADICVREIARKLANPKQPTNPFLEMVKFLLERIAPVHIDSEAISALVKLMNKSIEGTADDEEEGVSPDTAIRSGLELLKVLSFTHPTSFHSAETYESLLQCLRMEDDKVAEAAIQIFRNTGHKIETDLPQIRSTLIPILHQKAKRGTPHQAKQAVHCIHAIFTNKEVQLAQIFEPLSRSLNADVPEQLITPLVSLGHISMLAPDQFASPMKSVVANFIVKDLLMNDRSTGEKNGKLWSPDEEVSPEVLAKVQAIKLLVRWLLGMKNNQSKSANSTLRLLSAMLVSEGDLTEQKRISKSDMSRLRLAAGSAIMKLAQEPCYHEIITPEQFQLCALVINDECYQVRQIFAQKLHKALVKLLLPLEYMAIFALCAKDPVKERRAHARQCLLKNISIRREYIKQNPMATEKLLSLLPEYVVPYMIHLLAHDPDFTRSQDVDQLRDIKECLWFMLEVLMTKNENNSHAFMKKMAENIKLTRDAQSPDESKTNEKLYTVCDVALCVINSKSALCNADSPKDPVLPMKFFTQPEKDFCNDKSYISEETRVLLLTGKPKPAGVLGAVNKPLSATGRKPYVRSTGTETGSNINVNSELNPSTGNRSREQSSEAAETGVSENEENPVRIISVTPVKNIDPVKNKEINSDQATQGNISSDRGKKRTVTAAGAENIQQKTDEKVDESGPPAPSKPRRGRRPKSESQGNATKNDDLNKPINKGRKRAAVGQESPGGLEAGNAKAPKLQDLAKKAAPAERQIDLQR
# Chain of UniProt P28072 (P28072 whole entry, looked up): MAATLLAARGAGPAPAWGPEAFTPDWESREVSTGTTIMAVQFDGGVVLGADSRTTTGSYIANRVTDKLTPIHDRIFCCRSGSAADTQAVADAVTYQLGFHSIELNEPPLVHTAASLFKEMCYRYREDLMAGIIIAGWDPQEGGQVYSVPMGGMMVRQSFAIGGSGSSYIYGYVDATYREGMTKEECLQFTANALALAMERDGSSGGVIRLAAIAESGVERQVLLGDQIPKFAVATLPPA
# Chain of UniProt Q6P4A8 (Q6P4A8 whole entry, looked up): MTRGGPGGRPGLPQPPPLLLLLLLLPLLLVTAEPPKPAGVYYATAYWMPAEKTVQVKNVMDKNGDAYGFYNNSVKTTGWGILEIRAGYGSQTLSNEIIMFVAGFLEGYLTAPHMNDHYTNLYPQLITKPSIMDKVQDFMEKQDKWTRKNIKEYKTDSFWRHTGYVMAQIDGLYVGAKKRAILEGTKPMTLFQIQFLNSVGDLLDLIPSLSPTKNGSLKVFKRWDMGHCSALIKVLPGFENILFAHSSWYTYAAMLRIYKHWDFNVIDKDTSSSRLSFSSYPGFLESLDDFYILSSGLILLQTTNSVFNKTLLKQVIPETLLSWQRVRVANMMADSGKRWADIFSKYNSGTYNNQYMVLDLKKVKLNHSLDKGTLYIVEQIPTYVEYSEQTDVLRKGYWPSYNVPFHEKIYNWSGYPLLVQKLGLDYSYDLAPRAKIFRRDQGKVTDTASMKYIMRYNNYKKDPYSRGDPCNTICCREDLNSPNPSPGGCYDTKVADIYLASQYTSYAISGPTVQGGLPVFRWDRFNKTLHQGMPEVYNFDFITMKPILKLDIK
# Chain of UniProt Q9H5K3 (Q9H5K3 whole entry, looked up): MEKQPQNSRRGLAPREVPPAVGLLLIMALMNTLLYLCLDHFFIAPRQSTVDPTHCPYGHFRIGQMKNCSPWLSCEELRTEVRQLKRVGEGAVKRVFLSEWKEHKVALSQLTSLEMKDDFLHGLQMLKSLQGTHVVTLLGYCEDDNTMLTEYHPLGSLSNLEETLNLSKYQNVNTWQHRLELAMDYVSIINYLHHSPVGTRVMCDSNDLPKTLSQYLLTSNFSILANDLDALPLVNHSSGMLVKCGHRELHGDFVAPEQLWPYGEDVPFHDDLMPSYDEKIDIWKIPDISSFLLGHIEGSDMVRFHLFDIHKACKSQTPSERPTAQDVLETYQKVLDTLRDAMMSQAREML
# Chain of UniProt P10644 (P10644 whole entry, looked up): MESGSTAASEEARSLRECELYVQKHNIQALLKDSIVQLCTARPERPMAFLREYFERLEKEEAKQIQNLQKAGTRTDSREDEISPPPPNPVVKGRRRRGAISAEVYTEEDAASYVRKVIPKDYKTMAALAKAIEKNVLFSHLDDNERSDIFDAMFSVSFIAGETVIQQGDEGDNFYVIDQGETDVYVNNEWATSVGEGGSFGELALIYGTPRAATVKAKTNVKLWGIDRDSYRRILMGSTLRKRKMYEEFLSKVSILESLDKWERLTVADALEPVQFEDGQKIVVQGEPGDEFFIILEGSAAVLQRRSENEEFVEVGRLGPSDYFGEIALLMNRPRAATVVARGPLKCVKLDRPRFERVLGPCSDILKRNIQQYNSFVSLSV
Target,log2 fold change (bafetinib),log2 fold change [1],log2 fold change (nilotinib),log2 fold change [2],log2 fold change (dasatinib),log2 fold change [3],log2 fold change [4],log2 fold change [5],log2 fold change (tipifarnib),log2 fold change (mubritinib),log2 fold change [6],log2 fold change [7],log2 fold change [8],log2 fold change [9],log2 fold change (entinostat),log2 fold change (vorinostat),log2 fold change (citarinostat),log2 fold change (silmitasertib),log2 fold change [10],log2 fold change [11]
POLR2D (UniProt O15514),0.009,-0.076,-0.028,0.122,-0.013,0.202,-0.036,0.034,-0.01,0.052,0.04,0.145,-0.016,0.022,-0.026,-0.133,-0.078,0.049,-0.015,-0.06
PSMD3 (UniProt O43242),0.129,0.032,0.008,0.089,0.004,-0.012,-0.064,-0.018,0.025,-0.019,-0.027,0.009,-0.032,0.041,-0.02,-0.009,-0.009,0.008,0.014,-0.082
PTDSS1 (UniProt P48651),-0.125,0.092,-0.166,0.084,-0.002,0.017,-0.089,0.042,0.018,-0.074,0.043,-0.045,0.022,-0.007,-0.058,0.199,-0.051,0.091,0.184,-0.06
PSMD1 (UniProt Q99460),0.16,0.037,0.006,0.041,0.065,-0.017,-0.102,0.019,0.068,-0.019,0.086,0.007,-0.013,0.068,0.006,0.013,0.014,-0.019,0.094,-0.057
PML (UniProt P29590),-0.078,0.029,-0.035,-0.046,-0.036,-0.037,-0.047,-0.003,0.014,-0.023,0.021,-0.027,-0.029,0.015,-0.002,-0.059,0.019,0.088,0.002,-0.042
PCYT1B (UniProt Q9Y5K3),-0.193,-0.068,-1.28 (active),-0.105,-0.142,-0.089,-0.024,-0.037,-0.053,0.168,-0.019,-0.007,-0.218,-0.03,0.043,-0.038,0.084,0.077,-0.231,-0.025
POMK (UniProt Q9H5K3),-0.057,0.067,-0.032,-0.029,-0.05,0.016,0,0.034,-0.044,-0.126,0,0.058,-0.173,-0.044,0.045,0.04,0.105,0.101,0.017,-0.303
PTPN12 (UniProt Q05209),-0.052,0.008,-0.022,-0.122,-0.059,0.074,-0.116,-0.086,-0.081,0.021,0.037,-0.023,-0.1,-0.012,0.038,-0.01,0.019,0.163,0.014,-0.015
PRKCD (UniProt Q05655),-0.028,-0.007,0.033,-0.261 (active),-0.049,-0.021,0.027,0.102,0.008,0.08,-0.086,-0.05,-0.081,-0.031,0.024,0.031,0.006,0.045,-0.06,-0.083
PDS5A (UniProt Q29RF7),-0.055,0.008,-0.397,-0.164,-0.3,0.001,0.08,0.123,-0.231,0.157,-0.076,-0.024,-0.061,0.018,0.306,0.062,0.068,0.017,-0.103,-0.075
PLBD1 (UniProt Q6P4A8),-0.143,0,0.021,-0.029,-0.063,-0.035,0.041,0.081,0.038,0.052,0.008,-0.061,-0.076,-0.039,0.008,-0.038,-0.018,0.003,-0.027,0.409
PKM (UniProt P14618),-0.023,-0.012,-0.011,-0.004,0.024,-0.009,0.015,0.006,0.005,0.035,0.01,-0.029,0.011,-0.025,-0.013,-0.009,0.016,-0.016,-0.032,-0.02
PRKAR1A (UniProt P10644),0.232,-0.006,0.12,0.195,-0.046,0.152,0,0.281,0.231,-0.169,-0.052,0.191,0.301,-0.041,-0.068,-0.16,0,0.166,0.063,-0.04
PSME4 (UniProt Q14997),0.069,0.141,-0.057,0.016,-0.084,-0.098,0.015,-0.006,-0.036,0.052,0.047,-0.054,-0.204,-0.03,0.011,0.127,0.047,-0.007,0.02,-0.092
POLR3K (UniProt Q9Y2Y1),-0.006,-0.039,0.035,-0.003,0.098,0.01,-0.02,-0.021,0.033,-0.088,0.045,0.007,0.057,0.057,0.009,-0.003,-0.025,0.013,-0.028,0.025
PSMB6 (UniProt P28072),0.06,-0.053,0.028,0.049,0.098,-0.011,-0.068,-0.027,0.125,-0.014,0.024,0.006,0.046,0.044,-0.054,-0.093,-0.046,-0.004,0.044,-0.034
